# TbPYK inhibitor – blocks Trypanosoma brucei pyruvate kinase | Q57TT1 | TbPYK enzyme, Kinase-Glo Plus ATP luminescence, 45 min | Potency, µM (titrated, usually from 76.8 µM), for the others: at the top dose activity, negative = inhibition, usual class: inhibitors | hit rate 0.12% among 410,000 | AID 624173; also: potency is read from the fitted curve at half-maximal effect; % is scaled to controls: 0 for no effect and ±100 for the full control effect; nearly all actives have a fitted effect of over 50% in size
#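 Luminescence from Kinase-Glo Plus, added after a 45-minute room-temperature reaction, served as the end-point read-out. The enzyme and substrate were preincubated with compound before ADP (130 uM final) initiated turnover. Concentration-effect curves came from normalized qHTS data.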
# CHX counter – affects cycloheximide protein synthesis inhibition readout, counter-screen; AID 2314; hit rate 12% among 300,000; max response, %; cell reporter, cycloheximide protein synthesis inhibition counterscreen; in the data active = max response mostly above about 13%, no sharp cut-off; inactive = mostly below about 14%; also: read at 38.3 µM for the half of the compounds with a filed dose; 0% is about no effect
# Giardia FBPA inh – Giardia lamblia aldolase inhibition | A8B2U2 | purified Giardia FBPA | Potency, µM (series often up to 59.6 µM), inactives show at the highest dose activity, negative = inhibition, most hits filed as inhibitors | hit rate 0.71% among 290,000 | AID 2451; also: potency is read from the fitted curve at half-maximal effect; % is scaled to controls: 0 for no effect and ±100 for the full control effect; nearly all actives have a fitted effect of over 55% in size
#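 40 nM FBPA preincubated 10 min at RT with compound (up to 57.5 uM final), then substrate plus GAPDH/TPI/NAD/arsenate coupling and diaphorase/resazurin added. Fluorescence read after 20 min at RT, 525/598 nm.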
# LmPK inhibitor – inhibitors of Leishmania mexicana pyruvate kinase. Q27686. purified LmPK, Kinase-Glo ATP luminescence, 1 h. Potency, µM (series often up to 57.5 µM), inactives show at the top dose activity change, negative = inhibition, hits mostly inhibitors. hit rate 0.37% among 290,000. AID 1721; also: potency is read from the fitted curve at half-maximal effect; % is scaled to controls: 0 for no effect and ±100 for the full control effect
# Target sequence (Q27686 whole entry, looked up): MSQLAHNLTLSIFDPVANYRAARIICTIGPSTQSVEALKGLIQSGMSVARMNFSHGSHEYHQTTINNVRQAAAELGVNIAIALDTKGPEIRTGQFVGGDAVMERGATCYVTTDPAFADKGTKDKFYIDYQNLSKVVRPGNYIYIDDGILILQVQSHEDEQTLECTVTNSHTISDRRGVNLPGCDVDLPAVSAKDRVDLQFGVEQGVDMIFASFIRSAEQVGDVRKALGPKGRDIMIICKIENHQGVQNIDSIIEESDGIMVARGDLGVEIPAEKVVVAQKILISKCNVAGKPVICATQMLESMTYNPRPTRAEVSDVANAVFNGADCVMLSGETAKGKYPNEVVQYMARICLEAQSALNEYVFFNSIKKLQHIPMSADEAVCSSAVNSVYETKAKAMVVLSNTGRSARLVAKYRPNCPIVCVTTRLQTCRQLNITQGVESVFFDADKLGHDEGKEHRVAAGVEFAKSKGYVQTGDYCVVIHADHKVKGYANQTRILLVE
#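 Screened at intermediate enzyme activity to detect both inhibitors and activators: LmPK at 0.1 nM, with a 0.5 nM enzyme column as activation reference. PEP 0.5 mM, ADP 0.1 mM; ATP detected by luminescence after 1 h.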
# Sm TGR inh – blocks Schistosoma mansoni thioredoxin glutathione reductase | hit rate 3% among 360,000 | purified TGR, DTNB reduction, TNB absorbance 405 nm | AID 485364 | Q962Y6 | Potency, µM (top dose mostly 114 µM), inactives show top-dose activity change, negative = inhibition, most hits filed as inhibitors; also: potency is read from the fitted curve at half-maximal effect; % is scaled to controls: 0 for no effect and ±100 for the full control effect; nearly all actives have a fitted effect of over 60% in size
#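 Kinetic colorimetric format: TGR-catalysed, NADPH-driven DTNB reduction monitored via TNB absorbance. Enzyme dispensed at 20 nM; compound exposure 15 min at room temperature before reaction start.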
# Shiga toxin inh – blocks Shiga toxin action in Vero cells; Vero cells, Shiga toxin protein synthesis inhibition reporter; hit rate 9.2% among 290,000; inhibition, % at 38.7 µM; in the data active = inhibition mostly above about 28%, no sharp cut-off; inactive = mostly below about 43%; also: 0% is about no effect
# Active calls of the source: *; ? = inconclusive; . = no result given; [ ] = dose if it differs, or a comment. Many of the other results were omitted from the sample, so hits are more common in it than they were. Unless noted, calls follow the shape of the dose curve; as a rule, active = well fitted curve in the direction sought with a large enough effect; inconclusive = small, poorly fitted or top-dose-only effect, or another doubt; inactive = no such curve, though single readings can be large; an effect the other way counts as inactive or inconclusive.
SMILES,TbPYK inhibitor,CHX counter,Giardia FBPA inh,LmPK inhibitor,Sm TGR inh,Shiga toxin inh
CC1Cc2ccccc2N1CC(=O)Nc1ccc(N2CCOCC2)cc1 (stereo not given),-5%,8,-1%,-3%,-3%,-14
Cc1cc(/C=C2\C(=O)NC(=S)N(C)C2=O)c(C)n1C1CCCCC1,-17%,13*,-10%,5%,-22%,21
COC(=O)c1ccccc1NC(=O)c1sc(Cl)nc1C,-3%,15*,2%,-1%,-26%,80*
CCN1C(=S)SC(=O)C1=C1C=C(C)OC(C)=C1,-10%,7,1%,0%,-14%,21
COc1ccc(-c2nc3n(n2)C(=O)CC(c2ccc(Cl)cc2)S3)cc1 (stereo not given),0%,.,.,.,3%,.
CC(=NNC(=O)C(C)SC(C)C(=O)NN=C(C)c1cccnc1)c1cccnc1 (stereo not given),4%,.,.,.,.,.
CC(C)CNc1oc(-c2ccccc2Cl)nc1C#N,2%,14*,0%,-3%,6%,29*
COc1cc(OC)cc(C(=O)NCCc2csc(-c3cccc(C)c3)n2)c1,3%,.,.,.,21%,.
Cc1cc(C(=O)COC(=O)Cn2c(C(F)(F)F)nc3ccccc32)c(C)n1Cc1ccco1,-5%,-2,0%,5%,-27%[11.4 µM],-7
CCOc1ccc(/C=C2\CCC(C3CCCC3)C2=O)cc1 (stereo not given),-9%,22*,1%,-10%,8%,21
Cc1ccc(OCC(=O)N2CCc3ccccc3C2)c(C)c1,-5%,11*,0%,-2%,11%,33
CC(=O)Nc1ccc(S(=O)(=O)N(C)CC(=O)Nc2cccc(S(=O)(=O)N3CCCC3)c2)cc1,8%,.,.,.,3%,.
COc1ccc(/C=N/NC(=O)C(=O)N2CCCC2)cc1,1%,36*,0%,-1%,.,67
N/C(=N\OS(=O)(=O)c1ccc(Cl)cc1)c1cccnc1,-3%,1,8%,1%,-11%,12
CC12COC3(C(=O)Nc4ccccc4)CC1CCC32C (stereo not given),-3%,8,1%,0%,0%,13
COc1ccc(OC)c(C(=O)/C=C/c2cccnc2)c1,-6%,-6,-24%,-7%,?,-5
CCOC(=O)c1c(C)[nH]c(C(=O)Nc2ccc(C)c(Cl)c2)c1C,.,35*,2%,1%,-5%,103*
COc1ccc(N2C(=O)C(Cl)=C(Nc3c(C)n(C)n(-c4ccccc4)c3=O)C2=O)cc1,-21%,-2,-1%,-14%,0.89µM*,13
Cc1cc(C)c(N)c(C(=O)O)c1,0%,-2,-4%,6%,2%,-3
O=C(NN=C1C2CC3CC1CC(Cl)(C3)C2)c1cccs1,4%,45*,11%,-5%,-3%,35
COc1ccc(S(=O)(=O)N2CCC(C(=O)NCCC(=O)NC3CC3)CC2)cc1,-11%,-2,8%,0%,2%,13
Cc1cc(C)c2c(c1)c(C)cc1nnc(SCc3ccccc3C#N)n12,-12%,.,.,.,-15%,.
COc1ccc(-n2nc([N+](=O)[O-])c(=NCCc3ccc(C)cc3)n2O)cc1,3%,5,-6%,7%,-27%,47
Fc1ccc(C2=NNC(=NCc3ccccc3)SC2)cc1F,?,34*,1%,-15%,-12%,64*
CC(=O)c1cccc(NC(=O)c2ccc3c(c2)OCO3)c1,-15%,52*,8%,0%,-14%,.
SMILES,TbPYK inhibitor,CHX counter,Giardia FBPA inh,LmPK inhibitor,Sm TGR inh,Shiga toxin inh
CCOc1ccc(C(=O)Nc2ccc(Cl)c(-c3nc4cc(C)cc(C)c4o3)c2)cc1,1%,.,.,.,-4%,.
COCCn1c(C)cc(C(=O)COC(=O)c2cncc(Br)c2)c1C,-7%,36*,-1%,-16%,-5%,54*
O=P(O)(Cc1ccccc1)c1ccccc1,-9%,.,.,.,.,.
CCOC(=O)C1CCN(C(=O)COc2ccc(C(=O)c3ccccc3)cc2)CC1,-3%,.,.,.,.,.
Cc1ccc(Sc2ncccc2C(=O)NCc2cc([N+](=O)[O-])ccc2O)c(C)c1,-6%,66*,.,-10%,?,104*
COC(=O)[C@@]1(C)[C@H]2C(=O)N(C)C(=O)[C@H]2[C@H]2CN=C(SCc3ccc(C#N)cc3)N21,3%,.,.,.,.,.
O=C(Cc1ccccc1F)Nc1nc(-c2ccc(F)c(F)c2)cs1,1%,19*,3%,-5%,0%,62*
CCN(CC)S(=O)(=O)c1cccc(C(=O)N/N=C/c2ccc(O)c(O)c2O)c1,?,-3,4.5µM*,0%,?,4
Cc1ccc(-c2nnn(CC(=O)N(CC(=O)NCCC(C)C)c3ccc(F)cc3)n2)cc1,-6%,.,.,.,2%,.
COc1ccccc1Oc1ccc(Oc2ccccc2OC)cc1,-2%,41*,1%,1%,5%,45
O=c1/c(=C/c2ccco2)sc2n1CN(c1ccccc1)CN=2,2%,-3,1%,5%,-27%,-14
CCOc1ccccc1C1C(C(=O)Nc2ccccc2)=C(C)Nc2nc(SCC(=O)c3ccc(C)cc3)nn21 (stereo not given),0%,.,.,.,-5%,.
c1ccc(-n2ncc3c(NCc4cccs4)ncnc32)cc1,-1%,51*,-24%,1%,3%,52*
COC(=O)[C@]12CCCCC=C1N(Cc1ccc(Cl)cc1Cl)C(=O)[C@H](CC(=O)NCCCN1CCCC1=O)C2,5%,.,.,.,.,.
COCCOC(=O)c1c(C)oc2ccc(O)c(CN3CCC(C)CC3)c12 (tested in a mixture with another compound),2%,.,.,.,.,.
CCN(CC)C(=O)c1cccc2nc3ccccc3nc12,2%,-2,3%,6%,4%,4
O=C(NCc1ccco1)C1OCCc2ccccc21 (stereo not given),-8%,9,-9%,4%,22µM*,-8
O=C(Cn1sc2ccccc2c1=O)Nc1ccc(Br)cc1,7.9µM*,.,.,.,.,.
CCOc1ccc(NC(=O)c2cc(C)nc3c2c(C)nn3-c2cccc(F)c2)cc1,2%,.,.,.,2%,.
O=C1c2ccccc2C(=O)C1(c1ccccc1)N1CCN(c2cccc(Cl)c2)CC1,1%,.,.,.,3%,.
COc1ccc2nc(NC(=O)c3cc(C)oc3C)sc2c1,-23%,18*,-4%,25µM*,-8%,36*
CCOC(=O)c1sc(-c2ccc(F)cc2)cc1N,-4%,46*,-8%,13%,6%,125*
Cc1cc(=O)[nH]c(N/N=C/c2ccc(N(C)C)cc2)n1,-4%,24*,-10%,-15%,1%,50*
Fc1ccc(-c2nc3ccccc3[nH]2)cc1,-1%,35*,-22%,?,.,115*

# Screening results deposited in PubChem BioAssay by National Center for Advancing Translational Sciences (NCATS).
